Data on 14 compounds can be found in PubChem BioAssay (NCATS).

Structures are written as SMILES. Inconclusive results are not listed. Activity calls are given as the source filed them. Calls come from the whole dose curve; as a rule, active = well fitted inhibition curve with a large enough effect; inconclusive = small, poorly fitted or top-dose-only effect; inactive = flat fitted curve, though single readings scatter.

Common to all, as to test: qHTS profiling for inhibitors of Plasmodium falciparum proliferation (AID 504749); note: nearly all actives have a fitted effect of over 60% in size
What all share (conditions): P. falciparum in erythrocytes, SYBR Green DNA, 72 h; series mostly up to 28.7 µM
In general terms: In qHTS, concentration-response curves come from the screen itself.

In one experiment the test system is CP201. The essentials:
(§1)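 In a 72 h erythrocytic culture (37 C, humidified, 5% CO2) at 2.5% hematocrit and 0.3% starting parasitemia, compounds were tested; SYBR Green I in detergent lysis buffer stained parasite DNA overnight.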

The subject of another experiment is CP211. The method in brief:
as §1

Another experiment has as its system CP215. The method in brief: as §1
The subject of another experiment is CP217. The method in brief:
as §1

The subject of the next experiment is CP237. The essentials: as §1
The subject of another experiment is CP238. The essentials: as §1
The next experiment relates to CP250. The essentials: as §1
In the next experiment the test system is CP247. The method in brief:
as §1

Another experiment has as its system CP194. The essentials:
as §1

The next experiment concerns CP203. The method in brief:
as §1
Potency is the fitted concentration of half-maximal effect.

For the compound `CN(C(=O)CCCOc1ccc2[nH]c(=O)ccc2c1)C1CCCCC1`, the Potency entry in the experiment with CP201, in the experiment on CP211, in the experiment with CP215, in the experiment with CP217, in the experiment with CP237 and in the experiment with CP238 was “inactive” in each case. Besides, the Potency entry with CP250 was “inactive”.
As for `CCCCNc1ccc(C(=O)OCCN(C)C)cc1`, the Potency entry with CP215, in the experiment with CP217, in the experiment on CP237, in the experiment with CP238, in the experiment on CP247 and with CP250 was “inactive” throughout.
Regarding `CN1C[C@H](C(=O)N[C@]2(C)O[C@@]3(O)[C@@H]4CCCN4C(=O)[C@H](Cc4ccccc4)N3C2=O)C[C@@H]2c3cccc4[nH]cc(c34)C[C@H]21`, the Potency was 12 µM (active) with CP194, 12 µM (active) in the experiment on CP211 and 13.5 µM (active) in the experiment with CP215.
Turning to `Cc1nc2ccccn2c(=O)c1CCN1CCC(C(=O)c2ccc(F)cc2)CC1`, the Potency entry in the experiment on CP201, in the experiment on CP211, in the experiment with CP215, in the experiment on CP217, in the experiment on CP238 and in the experiment with CP250 was “inactive” each time.
On to `CN(C)CCCN1c2ccccc2Sc2ccccc21`, for which the Potency with CP203 was 4.05 µM (active).
With `CCN(CC)CCOCCOC(=O)C1(c2ccccc2)CCCC1`, the Potency entry with CP201 and with CP211 was “inactive” in each case. The results for the Potency in the experiment with CP215, in the experiment with CP217 and with CP237 were 15.1 µM (active), 11.2 µM (active) and 2.51 µM (active), respectively.
As to `CCCN1C[C@H](CSC)C[C@@H]2c3cccc4[nH]cc(c34)C[C@H]21`, the Potency result with CP201, in the experiment on CP215 and in the experiment on CP250 was “inactive” in each case.
Turning to `CC(C)(C)c1ccc(C(=O)CCCN2CCC(OC(c3ccccc3)c3ccccc3)CC2)cc1`, the Potency in the experiment on CP217 is 7.94 µM (active); with CP237, 11.2 µM (active); in the experiment on CP238 it was 11.2 µM (active).
For the compound `CC(C)[N+](C)(CCOC(=O)C1c2ccccc2Oc2ccccc21)C(C)C`, the Potency result with CP201, with CP211 and in the experiment with CP215 was “inactive” throughout.
Regarding `OC(CCN1CCCCC1)(c1ccccc1)C1CCCCC1` (configuration not stated), the Potency result in the experiment with CP201, with CP211, in the experiment with CP215, in the experiment with CP217, with CP237 and with CP238 was “inactive” in each case. The Potency entry with CP247 and with CP250 was “inactive” each time.
Turning to `CC(=O)[C@]1(O)Cc2c(O)c3c(c(O)c2[C@@H](O[C@H]2C[C@H](N)[C@H](O)[C@H](C)O2)C1)C(=O)c1ccccc1C3=O`, the Potency is 15.1 µM (active) in the experiment on CP194; 13.5 µM (active) in the experiment with CP211; 10.7 µM (active) in the experiment with CP215; 5.01 µM (active) in the experiment on CP217; 3.55 µM (active) in the experiment with CP237; 7.08 µM (active) in the experiment with CP238. For the same compound, the Potency in the experiment on CP250 was 6.31 µM (active).
For `O=C1NCN(c2ccccc2)C12CCN(CCCC(c1ccc(F)cc1)c1ccc(F)cc1)CC2`, the Potency with CP217 is 8.91 µM (active); with CP237, 6.31 µM (active); with CP238, 8.91 µM (active); in the experiment with CP247, 7.08 µM (active); in the experiment with CP250, 10 µM (active).
As to `Cc1nc2sccn2c(=O)c1CCN1CCC(=C(c2ccc(F)cc2)c2ccc(F)cc2)CC1`, the Potency entry in the experiment on CP201 and with CP211 was “inactive” throughout.
For the compound `COc1cc(C(=O)OCCCN2CCCN(CCCOC(=O)c3cc(OC)c(OC)c(OC)c3)CC2)cc(OC)c1OC`, the Potency was 6.31 µM (active) with CP237, 7.94 µM (active) in the experiment with CP247 and 10 µM (active) in the experiment with CP250.
